# From the supplement of paper PMC8728848
# Only a selection was taken, and the strongest signals are over-represented in it overall.
# B1: FaeGac (Escherichia coli) (protein)
# chain: WMTGDFNGSVDIGGSITADDYRQKWEWKVGTGLNGFGNVLNDLTNGGTKLTITVTGNKPILLGRTKEAFATPVTGGVDGIPHIAFTDYEGASVVLRNPDGETNKKGLAYFVLPMKNAEGTKVGSVKVNASYAGVLGRGGVTSADGELLSLFADGLSSIFYGGLPRGSELSAGSAAAERTKLFGSLSRNDILGQIQRVNANITSLVDVAGSYRENMEYTDGTVVSAAYALGIANGQTIEATFNQAVTTSTQWSAPLNVAITYY
# B2: FedF (Escherichia coli), Q47212 (protein)
# chain: MRLKYILIIPLLLISLSVFASTLQVDKSVSYDWINSSASSAQVTGTLLGTGKTNTTQMPALYTWQHQIYNVNFIPSSSGTLTCQAGTILVWKNGRETQYALECRVSIHHSSGSINESQWGQQSQVGFGTACGNKKCRFTGFEISLRIPPNAQTYPLSSGDLKGSFSLTNKEVNWSASIYVPAIAKSYRLDTSITLPDTVNLKQNQATPVYYTFSAPSVSNTITGIPNQNDMPSSNVKLTIGPIQSKTTALYVQPDATGSWYDLSKSITMTVVKSSMLNFKGINAKPGNVTLSVPIVFEIQ
# Tests used:
# Test in all cases: glycan array binding signal (z-score within array); higher = stronger binding
# Details in all cases: glycan notation: IUPAC condensed, linker removed
# [1] = biological target: Fuc(a1-2)Gal(b1-4)GlcNAc(b1-3)Gal(b1-4)GlcNAc
# Method in brief: (§1)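 From the Consortium for Functional Glycomics database, 3228 arrays were curated, keeping only those whose protein sequence was available. Binding is given as a within-array Z-score averaged across arrays sharing a protein sequence and across linkers. Negative Z-scores can be read as non-binding.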
# [2] = biological target: Fuc(a1-2)Gal(b1-4)GlcNAc(b1-3)Gal(b1-4)GlcNAc(b1-3)Gal(b1-4)GlcNAc
# Method in brief: as §1
# [3] = biological target: Fuc(a1-2)Gal(b1-4)[Fuc(a1-3)]GlcNAc(b1-3)Gal(b1-4)[Fuc(a1-3)]GlcNAc(b1-3)Gal(b1-4)[Fuc(a1-3)]GlcNAc
# Method in brief: as §1
# [4] = biological target: Fuc(a1-2)[GalNAc(a1-3)]Gal(b1-4)GlcNAc
# Method in brief: as §1
# Fuc(a1-3)GlcNAc = biological target: Fuc(a1-3)GlcNAc
# Method in brief: as §1
# Gal(a1-4)Gal(b1-4)Glc = biological target: Gal(a1-4)Gal(b1-4)Glc
# Method in brief: as §1
# Gal(b1-2)Gal = biological target: Gal(b1-2)Gal
# Method in brief: as §1
# [5] = biological target: Gal(b1-3)GalNAc(b1-4)[Neu5Ac(a2-3)]Gal(b1-4)Glc
# Method in brief: as §1
# Gal(b1-4)GlcNAc = biological target: Gal(b1-4)GlcNAc
# Method in brief: as §1
# [6] = biological target: Gal(b1-4)GlcNAc(b1-3)Gal(b1-4)[Fuc(a1-3)]GlcNAc(b1-3)Gal(b1-4)[Fuc(a1-3)]GlcNAc
# Method in brief: as §1
# Gal3S(b1-4)GlcNAc = biological target: Gal3S(b1-4)GlcNAc
# Method in brief: as §1
# Gal3S6S(b1-4)GlcNAc6S = biological target: Gal3S6S(b1-4)GlcNAc6S
# Method in brief: as §1
# Gal4S6S(b1-4)GlcNAc = biological target: Gal4S6S(b1-4)GlcNAc
# Method in brief: as §1
# Gal6S(b1-4)Glc6S = biological target: Gal6S(b1-4)Glc6S
# Method in brief: as §1
# Glc(a1-4)Glc = biological target: Glc(a1-4)Glc
# Method in brief: as §1
# Glc(a1-6)Glc(a1-6)Glc = biological target: Glc(a1-6)Glc(a1-6)Glc
# Method in brief: as §1
# Glc(b1-4)Glc = biological target: Glc(b1-4)Glc
# Method in brief: as §1
# [7] = biological target: Man(a1-2)Man(a1-2)Man(a1-6)[Man(a1-3)]Man
# Method in brief: as §1
# [8] = biological target: Neu5Ac(a2-3)[GalNAc(b1-4)]Gal(b1-4)Glc
# Method in brief: as §1
# Neu5Gc(a2-3)Gal(b1-4)Glc = biological target: Neu5Gc(a2-3)Gal(b1-4)Glc
# Method in brief: as §1
# [9] = biological target: Fuc(a1-2)Gal(b1-4)[Fuc(a1-3)]GlcNAc(b1-3)Gal(b1-4)[Fuc(a1-3)]GlcNAc
# Method in brief: as §1
# [10] = biological target: Fuc(a1-2)[Gal(a1-3)]Gal(b1-4)[Fuc(a1-3)]GlcNAc
# Method in brief: as §1
# [11] = biological target: Fuc(a1-3)[Gal(b1-4)]GlcNAc(b1-2)Man(a1-3)[Fuc(a1-3)[Gal(b1-4)]GlcNAc(b1-2)Man(a1-6)]Man(b1-4)GlcNAc(b1-4)[Fuc(a1-6)]GlcNAc
# Method in brief: as §1
# [12] = biological target: Gal(a1-3)Gal(b1-4)[Fuc(a1-3)]GlcNAc(b1-2)Man(a1-3)[Gal(a1-3)Gal(b1-4)[Fuc(a1-3)]GlcNAc(b1-2)Man(a1-6)]Man(b1-4)GlcNAc(b1-4)GlcNAc
# Method in brief: as §1
# Gal(a1-3)GalNAc = biological target: Gal(a1-3)GalNAc
# Method in brief: as §1
# Gal(a1-6)Glc = biological target: Gal(a1-6)Glc
# Method in brief: as §1
# Gal(b1-3)Gal(b1-4)GlcNAc = biological target: Gal(b1-3)Gal(b1-4)GlcNAc
# Method in brief: as §1
# Gal(b1-3)GalNAc = biological target: Gal(b1-3)GalNAc
# Method in brief: as §1
# [13] = biological target: Gal(b1-3)GalNAc(a1-3)[Fuc(a1-2)]Gal(b1-4)GlcNAc
# Method in brief: as §1
# [14] = biological target: Gal(b1-3)GlcNAc(b1-2)Man(a1-3)[Gal(b1-3)GlcNAc(b1-2)Man(a1-6)]Man(b1-4)GlcNAc(b1-4)[Fuc(a1-6)]GlcNAc
# Method in brief: as §1
# [15] = biological target: Gal(b1-3)[Fuc(a1-4)]GlcNAc(b1-3)Gal(b1-4)[Fuc(a1-3)]GlcNAc
# Method in brief: as §1
# [16] = biological target: Gal(b1-4)GlcNAc(b1-2)Man(a1-6)Man(b1-4)GlcNAc(b1-4)GlcNAc
# Method in brief: as §1
# Gal3S(b1-4)Glc6S = biological target: Gal3S(b1-4)Glc6S
# Method in brief: as §1
# Gal3S(b1-4)GlcNAc6S = biological target: Gal3S(b1-4)GlcNAc6S
# Method in brief: as §1
# Gal6S(b1-4)GlcNAc = biological target: Gal6S(b1-4)GlcNAc
# Method in brief: as §1
# [17] = biological target: GlcNAc(a1-4)Gal(b1-4)GlcNAc(b1-3)Gal(b1-4)GlcNAc
# Method in brief: as §1
# [18] = biological target: GlcNAc(b1-2)Man(a1-3)[GlcNAc(b1-2)Man(a1-6)]Man(b1-4)GlcNAc(b1-4)[Fuc(a1-6)]GlcNAc
# Method in brief: as §1
# [19] = biological target: GlcNAc(b1-3)[GlcNAc(b1-6)]GalNAc
# Method in brief: as §1
# [20] = biological target: GlcNAc(b1-4)GlcNAc(b1-4)GlcNAc(b1-4)GlcNAc(b1-4)GlcNAc
# Method in brief: as §1
# GlcNAc3Prop(b1-4)GlcNAc = biological target: GlcNAc3Prop(b1-4)GlcNAc
# Method in brief: as §1
# [21] = biological target: Man(a1-2)Man(a1-3)[Man(a1-2)Man(a1-6)]Man
# Method in brief: as §1
# Man(a1-6)Man = biological target: Man(a1-6)Man
# Method in brief: as §1
# [22] = biological target: Neu5Ac(a2-3)Gal(b1-4)GlcNAc(b1-3)Gal(b1-4)[Fuc(a1-3)]GlcNAc
# Method in brief: as §1
# [23] = biological target: Neu5Gc(a2-3)Gal(b1-4)GlcNAc
# Method in brief: as §1
binder,measurement,setting,value
B1,glycan array binding signal (z-score),[1],-0.23
same,glycan array binding signal (z-score),[2],-0.359
same,glycan array binding signal (z-score),[3],-0.161
same,glycan array binding signal (z-score),[4],-0.577
same,glycan array binding signal (z-score),Fuc(a1-3)GlcNAc,0.65
same,glycan array binding signal (z-score),Gal(a1-4)Gal(b1-4)Glc,-0.179
same,glycan array binding signal (z-score),Gal(b1-2)Gal,0.274
same,glycan array binding signal (z-score),[5],-0.107
same,glycan array binding signal (z-score),Gal(b1-4)GlcNAc,-0.506
same,glycan array binding signal (z-score),[6],0.771
same,glycan array binding signal (z-score),Gal3S(b1-4)GlcNAc,0.384
same,glycan array binding signal (z-score),Gal3S6S(b1-4)GlcNAc6S,-0.43
same,glycan array binding signal (z-score),Gal4S6S(b1-4)GlcNAc,-0.495
same,glycan array binding signal (z-score),Gal6S(b1-4)Glc6S,0.68
same,glycan array binding signal (z-score),Glc(a1-4)Glc,10.9
same,glycan array binding signal (z-score),Glc(a1-6)Glc(a1-6)Glc,6.96
same,glycan array binding signal (z-score),Glc(b1-4)Glc,2.95
same,glycan array binding signal (z-score),[7],2.13
same,glycan array binding signal (z-score),[8],0.008
same,glycan array binding signal (z-score),Neu5Gc(a2-3)Gal(b1-4)Glc,-0.764
B2,glycan array binding signal (z-score),[1],-0.446
same,glycan array binding signal (z-score),[9],-0.053
same,glycan array binding signal (z-score),[10],0.755
same,glycan array binding signal (z-score),[11],-0.17
same,glycan array binding signal (z-score),[12],-0.084
same,glycan array binding signal (z-score),Gal(a1-3)GalNAc,-0.219
same,glycan array binding signal (z-score),Gal(a1-6)Glc,0.241
same,glycan array binding signal (z-score),Gal(b1-3)Gal(b1-4)GlcNAc,-0.144
same,glycan array binding signal (z-score),Gal(b1-3)GalNAc,-0.092
same,glycan array binding signal (z-score),[13],-0.088
same,glycan array binding signal (z-score),[14],0.741
same,glycan array binding signal (z-score),[15],-0.274
same,glycan array binding signal (z-score),[16],0.184
same,glycan array binding signal (z-score),Gal3S(b1-4)Glc6S,1.04
same,glycan array binding signal (z-score),Gal3S(b1-4)GlcNAc6S,0.729
same,glycan array binding signal (z-score),Gal3S6S(b1-4)GlcNAc6S,1.97
same,glycan array binding signal (z-score),Gal6S(b1-4)GlcNAc,0.402
same,glycan array binding signal (z-score),[17],0.918
same,glycan array binding signal (z-score),[18],1.99
same,glycan array binding signal (z-score),[19],-0.248
same,glycan array binding signal (z-score),[20],-0.269
same,glycan array binding signal (z-score),GlcNAc3Prop(b1-4)GlcNAc,13.7
same,glycan array binding signal (z-score),[21],0.257
same,glycan array binding signal (z-score),Man(a1-6)Man,-0.145
same,glycan array binding signal (z-score),[22],-0.292
same,glycan array binding signal (z-score),[23],-0.223
